In the supplement of paper PMC9446081:
± gives the standard deviation of the averaged measurements.

Assays:
Assay in all cases: relative enzymatic activity vs untreated control (fraction); higher = less inhibition
Details in all cases: 100 µM; incubation time: 2 h at 37 C
DNA gyrase = tested on: DNA gyrase
Procedure: (§1)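 In vitro enzymatic inhibition assays (ProFoldin kits) for 12 purified essential E. coli enzymes or complexes, each treated with 218 active antibacterial compounds at 100 µM for 2 h at 37°C. Read-outs were fluorescence or absorbance (phosphate detection, dye binding), converted to activity via standard curves and expressed relative to untreated DMSO controls.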

DNA helicase = DNA helicase (UniProt P0ACB1)
Procedure: as §1

DNA ligase = DNA ligase (UniProt B1XA82)
Procedure: as §1

DNA polymerase = DNA polymerase (UniProt P10443)
Procedure: as §1

DNA primase = DNA primase (UniProt P0ABS7)
Procedure: as §1

GlmU = GlmU (UniProt A7ZTU1)
Procedure: as §1

Guanlyate kinase = Guanlyate kinase (UniProt Q0TBG1)
Procedure: as §1

MurA = MurA (UniProt Q3YX52)
Procedure: as §1

MurD = target: T1, MurD (UniProt P14900)
T1 sequence (whole entry): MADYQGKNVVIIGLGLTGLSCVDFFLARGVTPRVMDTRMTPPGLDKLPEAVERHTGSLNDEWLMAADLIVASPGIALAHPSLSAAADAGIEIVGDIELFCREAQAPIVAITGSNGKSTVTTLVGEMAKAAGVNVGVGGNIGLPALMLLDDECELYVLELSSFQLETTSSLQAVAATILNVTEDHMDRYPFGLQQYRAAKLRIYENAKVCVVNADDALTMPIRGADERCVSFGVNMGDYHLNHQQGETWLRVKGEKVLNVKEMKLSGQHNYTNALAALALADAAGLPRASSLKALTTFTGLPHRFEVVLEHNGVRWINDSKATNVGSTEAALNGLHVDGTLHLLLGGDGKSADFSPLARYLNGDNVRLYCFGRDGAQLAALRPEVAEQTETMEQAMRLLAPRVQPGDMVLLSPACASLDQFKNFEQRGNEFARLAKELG
Procedure: as §1

MurF = target: T2, MurF (UniProt P11880)
T2 sequence (whole entry): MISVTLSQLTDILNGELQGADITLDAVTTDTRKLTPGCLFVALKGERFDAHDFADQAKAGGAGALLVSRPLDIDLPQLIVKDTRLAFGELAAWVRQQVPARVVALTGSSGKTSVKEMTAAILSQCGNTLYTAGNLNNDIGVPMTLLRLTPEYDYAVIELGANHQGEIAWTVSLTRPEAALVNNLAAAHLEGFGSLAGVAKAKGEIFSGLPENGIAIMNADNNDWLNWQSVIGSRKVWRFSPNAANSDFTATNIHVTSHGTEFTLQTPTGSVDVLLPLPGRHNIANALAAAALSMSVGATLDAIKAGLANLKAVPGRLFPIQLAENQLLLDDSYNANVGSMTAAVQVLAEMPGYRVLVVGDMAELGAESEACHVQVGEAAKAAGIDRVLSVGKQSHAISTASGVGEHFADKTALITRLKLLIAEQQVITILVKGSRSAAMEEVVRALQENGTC
Procedure: as §1

RNA polymerase = tested on: RNA polymerase
Procedure: as §1

DNA polymerase, sequence (P10443 whole entry): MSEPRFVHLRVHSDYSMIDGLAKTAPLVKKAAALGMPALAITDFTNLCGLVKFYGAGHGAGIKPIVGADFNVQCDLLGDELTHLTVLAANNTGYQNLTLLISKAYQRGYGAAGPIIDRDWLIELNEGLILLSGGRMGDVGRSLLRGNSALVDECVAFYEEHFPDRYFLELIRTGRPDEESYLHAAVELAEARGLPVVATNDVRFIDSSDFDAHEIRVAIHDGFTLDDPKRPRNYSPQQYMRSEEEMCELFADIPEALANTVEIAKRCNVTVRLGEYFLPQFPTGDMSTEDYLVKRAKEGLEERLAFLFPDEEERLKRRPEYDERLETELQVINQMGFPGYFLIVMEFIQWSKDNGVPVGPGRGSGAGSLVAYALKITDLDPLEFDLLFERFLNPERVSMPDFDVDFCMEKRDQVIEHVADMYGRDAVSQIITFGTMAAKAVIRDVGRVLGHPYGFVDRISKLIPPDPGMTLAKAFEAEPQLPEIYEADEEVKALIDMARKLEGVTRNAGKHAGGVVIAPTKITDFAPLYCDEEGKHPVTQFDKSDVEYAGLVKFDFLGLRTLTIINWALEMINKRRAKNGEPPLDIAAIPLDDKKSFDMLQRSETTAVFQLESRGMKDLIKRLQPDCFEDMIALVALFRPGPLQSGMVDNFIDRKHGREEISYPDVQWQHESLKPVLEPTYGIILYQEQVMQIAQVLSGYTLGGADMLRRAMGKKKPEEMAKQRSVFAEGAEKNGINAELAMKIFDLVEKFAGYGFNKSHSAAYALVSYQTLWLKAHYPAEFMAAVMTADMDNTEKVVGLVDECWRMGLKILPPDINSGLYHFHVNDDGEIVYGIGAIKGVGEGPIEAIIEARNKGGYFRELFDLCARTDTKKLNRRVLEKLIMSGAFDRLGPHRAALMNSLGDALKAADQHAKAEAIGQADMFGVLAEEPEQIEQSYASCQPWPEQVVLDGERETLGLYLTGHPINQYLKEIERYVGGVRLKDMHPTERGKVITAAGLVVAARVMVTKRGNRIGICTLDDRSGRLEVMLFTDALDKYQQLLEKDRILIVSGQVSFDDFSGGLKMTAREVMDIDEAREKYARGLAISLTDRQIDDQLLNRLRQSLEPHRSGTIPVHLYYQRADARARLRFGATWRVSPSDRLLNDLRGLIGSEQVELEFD
Guanlyate kinase, sequence (Q0TBG1 whole entry): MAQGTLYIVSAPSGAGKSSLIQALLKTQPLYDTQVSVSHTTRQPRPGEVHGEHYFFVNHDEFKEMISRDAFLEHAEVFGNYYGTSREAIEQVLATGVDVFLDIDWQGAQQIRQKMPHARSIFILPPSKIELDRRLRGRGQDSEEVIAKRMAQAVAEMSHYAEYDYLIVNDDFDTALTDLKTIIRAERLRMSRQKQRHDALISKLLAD
DNA primase, sequence (P0ABS7 whole entry): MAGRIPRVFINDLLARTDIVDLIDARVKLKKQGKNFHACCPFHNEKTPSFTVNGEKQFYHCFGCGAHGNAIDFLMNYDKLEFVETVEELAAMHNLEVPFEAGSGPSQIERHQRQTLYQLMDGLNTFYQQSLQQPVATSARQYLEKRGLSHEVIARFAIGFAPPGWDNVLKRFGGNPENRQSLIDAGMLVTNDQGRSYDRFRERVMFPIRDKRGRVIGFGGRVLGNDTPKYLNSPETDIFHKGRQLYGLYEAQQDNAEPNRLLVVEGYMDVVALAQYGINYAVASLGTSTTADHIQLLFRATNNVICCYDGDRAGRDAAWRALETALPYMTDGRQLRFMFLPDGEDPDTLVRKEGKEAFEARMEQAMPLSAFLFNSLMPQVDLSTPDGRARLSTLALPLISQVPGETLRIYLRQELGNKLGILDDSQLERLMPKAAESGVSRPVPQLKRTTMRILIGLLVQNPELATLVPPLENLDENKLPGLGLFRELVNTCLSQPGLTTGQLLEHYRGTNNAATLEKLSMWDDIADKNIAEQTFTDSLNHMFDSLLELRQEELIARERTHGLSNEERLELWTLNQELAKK
MurA, sequence (Q3YX52 whole entry): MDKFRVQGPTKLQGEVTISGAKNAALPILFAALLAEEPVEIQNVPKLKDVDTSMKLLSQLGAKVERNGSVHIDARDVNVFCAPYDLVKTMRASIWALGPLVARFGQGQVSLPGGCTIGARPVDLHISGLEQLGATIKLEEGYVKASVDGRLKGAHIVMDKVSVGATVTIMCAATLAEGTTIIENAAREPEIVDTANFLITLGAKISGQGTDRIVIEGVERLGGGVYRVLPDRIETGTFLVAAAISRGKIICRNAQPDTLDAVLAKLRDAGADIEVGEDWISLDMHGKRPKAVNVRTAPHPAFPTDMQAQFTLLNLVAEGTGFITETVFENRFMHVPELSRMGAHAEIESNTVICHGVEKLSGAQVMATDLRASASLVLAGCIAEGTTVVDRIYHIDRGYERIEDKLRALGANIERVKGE
GlmU, sequence (A7ZTU1 whole entry, looked up): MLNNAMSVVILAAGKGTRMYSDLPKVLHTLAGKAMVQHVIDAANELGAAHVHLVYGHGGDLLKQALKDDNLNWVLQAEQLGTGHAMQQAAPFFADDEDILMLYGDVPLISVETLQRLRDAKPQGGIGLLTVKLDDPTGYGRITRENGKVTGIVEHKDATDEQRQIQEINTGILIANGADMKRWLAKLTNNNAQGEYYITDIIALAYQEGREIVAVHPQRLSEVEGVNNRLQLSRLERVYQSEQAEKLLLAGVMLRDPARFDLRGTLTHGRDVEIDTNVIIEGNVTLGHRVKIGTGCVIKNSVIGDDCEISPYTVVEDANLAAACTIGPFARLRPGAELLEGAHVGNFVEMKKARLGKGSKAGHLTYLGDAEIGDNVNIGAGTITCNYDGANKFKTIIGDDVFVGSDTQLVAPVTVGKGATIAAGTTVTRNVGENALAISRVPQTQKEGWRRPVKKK
DNA ligase, sequence (B1XA82 whole entry): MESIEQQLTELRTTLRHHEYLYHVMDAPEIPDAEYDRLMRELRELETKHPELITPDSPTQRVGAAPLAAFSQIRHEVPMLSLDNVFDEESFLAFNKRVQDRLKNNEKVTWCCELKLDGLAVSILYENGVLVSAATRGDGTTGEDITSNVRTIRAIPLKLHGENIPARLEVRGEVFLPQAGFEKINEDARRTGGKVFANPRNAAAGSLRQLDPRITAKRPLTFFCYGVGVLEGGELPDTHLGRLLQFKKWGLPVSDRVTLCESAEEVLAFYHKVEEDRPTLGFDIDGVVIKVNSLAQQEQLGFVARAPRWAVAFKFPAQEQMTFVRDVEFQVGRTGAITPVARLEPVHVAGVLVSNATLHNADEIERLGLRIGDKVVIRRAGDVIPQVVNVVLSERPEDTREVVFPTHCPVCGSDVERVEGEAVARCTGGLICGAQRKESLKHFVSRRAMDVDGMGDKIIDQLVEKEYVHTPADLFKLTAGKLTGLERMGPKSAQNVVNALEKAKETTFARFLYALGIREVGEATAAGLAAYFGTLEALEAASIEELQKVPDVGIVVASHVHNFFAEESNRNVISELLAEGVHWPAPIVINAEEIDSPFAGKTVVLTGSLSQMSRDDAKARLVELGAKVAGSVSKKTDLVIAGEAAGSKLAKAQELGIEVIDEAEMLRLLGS
DNA helicase, sequence (P0ACB1 whole entry): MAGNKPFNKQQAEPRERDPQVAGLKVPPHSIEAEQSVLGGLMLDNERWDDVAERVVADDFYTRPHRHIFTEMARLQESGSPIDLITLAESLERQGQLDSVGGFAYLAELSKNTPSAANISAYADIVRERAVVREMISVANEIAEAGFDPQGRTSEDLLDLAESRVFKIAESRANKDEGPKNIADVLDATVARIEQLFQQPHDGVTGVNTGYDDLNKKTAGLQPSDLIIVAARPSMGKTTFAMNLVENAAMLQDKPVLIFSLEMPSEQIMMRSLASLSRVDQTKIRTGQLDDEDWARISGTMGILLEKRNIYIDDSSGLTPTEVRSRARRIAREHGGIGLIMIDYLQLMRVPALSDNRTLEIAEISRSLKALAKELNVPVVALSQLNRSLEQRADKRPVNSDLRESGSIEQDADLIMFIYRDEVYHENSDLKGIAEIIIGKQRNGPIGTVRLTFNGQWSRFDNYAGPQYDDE

Structure (SMILES) | relative enzymatic activity (DNA gyrase) | relative enzymatic activity (DNA helicase) | relative enzymatic activity (DNA ligase) | relative enzymatic activity (DNA polymerase) | relative enzymatic activity (DNA primase) | relative enzymatic activity (GlmU) | relative enzymatic activity (Guanlyate kinase) | relative enzymatic activity (MurA) | relative enzymatic activity (MurD) | relative enzymatic activity (MurF) | relative enzymatic activity (RNA polymerase)
COC(=O)N/N=C/c1c[n+]([O-])c2ccccc2[n+]1[O-] | 0.905 ± 0.076 | 0.651 ± 0.26 | 0.933 ± 0.14 | 1.16 ± 0.23 | 0.803 ± 0.018 | 1.012 ± 0.0043 | 0.591 ± 0.026 | 0.719 ± 0.12 | 0.604 ± 0.4 | 0.913 ± 0.27 | 0.789 ± 0.081
COC1(NC(=O)C2SC(=C(C(N)=O)C(=O)O)S2)C(=O)N2C(C(=O)O)=C(CSc3nnnn3C)CSC21 (centres undefined) | 0.705 ± 0.46 | 0.463 ± 0.027 | 1.47 ± 0.23 | 1.18 ± 0.25 | 0.683 ± 0.18 | 0.99 ± 0.066 | 0.994 ± 0.02 | 0.0627 ± 0.021 | 0.618 ± 0.43 | 0.974 ± 0.2 | 0.871 ± 0.07
CCOC(=O)OC(C)OC(=O)C1N2C(=O)C(NC(=O)C(N)c3ccccc3)C2SC1(C)C.Cl (centres undefined) | 0.992 ± 0.22 | 0.463 ± 0.04 | 0.901 ± 0.089 | 1.09 ± 0.16 | 0.841 ± 0.011 | 1.04 ± 0.033 | 0.975 ± 0.026 | 0.82 ± 0.1 | 0.598 ± 0.42 | 0.981 ± 0.23 | 0.803 ± 0.031
O=C(O)c1cn(C2CC2)c2cc(N3CCC(O)(COc4ccc(N5C[C@H](CO)OC5=O)cc4F)CC3)c(F)cc2c1=O | 0.0421 ± 0.059 | 0.414 ± 0.095 | 0.9068 ± 0.0026 | 1.13 ± 0.22 | 0.851 ± 0.039 | 0.9967 ± 0.0077 | 0.905 ± 0.15 | 0.608 ± 0.25 | 0.583 ± 0.39 | 1.22 ± 0.022 | 0.8 ± 0.067
COC1C=COC2(C)Oc3c(C)c(O)c4c(O)c(c5c(nc6cc(C)ccn65)c4c3C2=O)NC(=O)C(C)=CC=CC(C)C(O)C(C)C(O)C(C)C(OC(C)=O)C1C (centres undefined) | 0.733 ± 0.23 | 0.703 ± 0.32 | 1.12 ± 0.24 | 1.11 ± 0.24 | 0.8 ± 0.047 | 0.746 ± 0.032 | 0.583 ± 0.0086 | 0.423 ± 0.046 | 0.417 ± 0.28 | 0.788 ± 0.15 | 0.106 ± 0.0026
COC1(NC(=O)CSCC#N)C(=O)N2C(C(=O)[O-])=C(CSc3nnnn3C)CSC21.[Na+] (centres undefined) | 0.762 ± 0.27 | 0.259 ± 0.32 | 1.42 ± 0.28 | 1.16 ± 0.3 | 0.669 ± 0.18 | 1.12 ± 0.035 | 0.746 ± 0.076 | 0.167 ± 0.022 | 0.706 ± 0.47 | 1.01 ± 0.2 | 0.839 ± 0.031
CC1CCc2c(N3CCC(O)CC3)c(F)cc3c(=O)c(C(=O)O)cn1c23 (centres undefined) | 0.0257 ± 0.036 | 0.552 ± 0.1 | 0.916 ± 0.018 | 1.19 ± 0.29 | 0.8373 ± 0.0067 | 0.9778 ± 0.0021 | 0.957 ± 0.071 | 0.8065 ± 0.0039 | 0.566 ± 0.37 | 1.102 ± 0.0015 | 0.85 ± 0.059
NCCCC[C@H](NC(=O)[C@@H](NC(=O)[C@H](Cc1c[nH]c2ccccc12)NC(=O)[C@H](CCCCN)NC(=O)[C@H](CCCCN)NC(=O)[C@H](Cc1c[nH]c2ccccc12)NC(=O)[C@H](Cc1c[nH]c2ccccc12)NC(=O)[C@H](CCCCN)NC(=O)[C@@H](N)CCCCN)C(c1ccccc1)c1ccccc1)C(N)=O | 0.0308 ± 0.044 | 0.0869 ± 0.0012 | 1.12 ± 0.43 | 0.0842 ± 0.0071 | 0.299 ± 0.053 | 0.879 ± 0.061 | 0.355 ± 0.02 | 0.477 ± 0.43 | 0.568 ± 0.41 | 0.833 ± 0.18 | 0.0964 ± 0.032
C=CC1=C(C(=O)O)N2C(=O)C(NC(=O)C(=NO)c3csc(N)n3)C2SC1 (centres undefined) | 0.393 ± 0.35 | 0.553 ± 0.15 | 1.19 ± 0.35 | 1.06 ± 0.12 | 0.8619 ± 0.0016 | 0.976 ± 0.068 | 0.917 ± 0.087 | 0.127 ± 0.04 | 0.596 ± 0.39 | 0.968 ± 0.27 | 0.768 ± 0.033
